# In all, about 1,500 compounds went through this assay and about 1,400 (93%) were called active. Rule as the data show it: active = inhibition above about 9.5%; inactive = the rest. So high a share suggests a set chosen from earlier hits. The list is a sample of the results.
# Assay: PGV04 antibody small-molecule binding – biochemical, TR-FRET, distinct HIV envelope site, counter-screen for PG9 antibody binder project (AID 651604)
# Details: TR-FRET PGV04 antibody-gp120 binding, at 6.7 µM, stronger effect = higher value
row,SMILES,inhibition
1,CCN(CC)C(=O)c1ccc(NC(=O)c2sccc2-c2ccccc2)cc1,25.4% (active)
2,N#CC1=C(N)Oc2c(c(=O)oc3ccccc23)C1c1ccccc1OC(=O)c1cccs1 (configuration not stated),28% (active)
